Experimental data taken from ChEMBL document CHEMBL3433997, “St. Jude Leishmania screening dataset” (2016).

The compounds below were run against Hexose transporter 1 (Plasmodium falciparum) (UniProt O97467) (assay: ST_JUDE_LEISH: Cytotoxicity at 2uM final concentration against transgenic Leishmania Mexicana promastigotes LmPfHT that are glucose transport deficient and complemented with the Plasmodium falciparum hexose transporter. Activity is measured by DNA content using SYBR green in vitro).
Format: functional

First: CC(C(=O)OCCOCn1cnc2c(=O)[nH]c(N)nc21)N(C)C(=O)OC(C)(C)C (stereo not given)
Second: CCCCCCCN1CCC(NC(=O)Nc2ccnc3ccc(OC)cc23)C(C(=O)OCC)C1 (stereo not given)
The inhibition of the first is lower: -1.51% for the first, 0% for the second.

Going from CCc1cccc(-n2c(=O)c3cccnc3n2CC(=O)NC2CCCC2)c1 to O=C(NCCCCCN1CCC(c2c[nH]c3ccccc23)CC1)Nc1cccc(Br)c1, the inhibition falls from 12% to 7.56%.

Compared with CC1CCCCC1N(C)C1CCN(CCCNC(=O)C=Cc2cccc(C(F)(F)F)c2)CC1 (stereo not given), O=C(Nc1ccc(C(F)(F)F)cc1)c1cccc(S(=O)(=O)NC2CCN(Cc3ccccc3)C2)c1 (stereo not given) is higher in inhibition: 2.29% for the first, 3.64% for the second.

Compared with CC(C)CCNC(=O)C1Cc2c([nH]c3ccc(Br)cc23)C2(CCN(CCc3ccccc3)CC2)N1 (stereo not given), COc1ccc(Cl)cc1N1CCN(CCCNC(=O)c2ccc(-c3nc4cc(Cl)c(Cl)cc4[nH]3)c(C)c2)CC1 is higher in inhibition: 0.42% for the first, 0.9% for the second.

Compared with CN1C(=O)C(=O)N(CCCCCONC(=N)N)C1=S, Nc1c(Cl)cc(C(O)CNCCCCCCOCCc2ccc(O)cc2)cc1Cl (stereo not given) is lower in inhibition: 6.2% for the first, -1.55% for the second.

Compared with CC(=O)c1ccc(NC(=O)CSc2nc(-c3ccccc3Cl)ns2)cc1, O=C(Nc1cccc(-c2cc(-c3c(Cl)cccc3Cl)no2)c1)c1cnc2ccccc2c1 is lower in inhibition: 10.3% for the first, 9.35% for the second.

Compared with O=C(Nc1cccc(-c2nn3ccccc3c2-c2ccnc(Nc3ccc(NCCCN4CCOCC4)c(F)c3)n2)c1)c1c(F)cccc1F, Cc1cc(C2CCN(CCCCNC(=O)c3ccc(NC(=O)c4ccc(Cl)cc4)cc3)CC2)c(C)cc1OCc1nccn1C is lower in inhibition: 30.5% for the first, 0.08% for the second.

Compared with O=C1CCCN1CCCNCc1ccc(-c2ccc(-c3nc4cc(F)ccc4[nH]3)s2)cc1, COc1ccc(CNC(=O)NC2CCN(c3ccnc(Nc4ccc(F)cc4)n3)C2)cc1 (stereo not given) is higher in inhibition: 1.67% for the first, 5.37% for the second.

Compared with Cn1cnnc1Sc1ccc(CN2CCOc3ccc(C4=CCCCC4)cc3C2)o1, CCCCSc1nc2c(c(=O)n1Cc1ccco1)C1(CCCCC1)Cc1ccccc1-2 is lower in inhibition: 1.97% for the first, 1.36% for the second.

First: COC(=O)[C@@H](NC(=O)[C@H](CC(C)C)Nc1ccc(C#N)c2ccccc12)c1ccc(O)cc1
Second: Cc1cc(NCCc2ccc(O)cc2)nc(NCC(c2ccccc2)c2ccccc2)n1
The inhibition of the first is lower: 0.76% for the first, 8.92% for the second.

Going from CC(=O)c1ccc(NC(=O)NNC(=O)c2ccc(CCN3CCC(c4nc(COCC(F)(F)F)c(-c5ccc(F)cc5)o4)CC3)cc2)cc1 to CCc1cn(CC(=O)N(CCOc2ccc(-c3ccc(C(F)(F)F)cc3)cc2)CCN(CC)CC)c(SCc2ccc(F)cc2)nc1=O, the inhibition falls from 0.69% to 0.65%.

First: Fc1ccc(C=NNc2nc3ccccc3[nH]2)cc1
Second: COc1ccc2c(=NN=Cc3c(OC)ccc4ccccc34)cc(C)[nH]c2c1
The inhibition of the first is higher: 13.1% for the first, 2.99% for the second.

First: CCc1ccccc1N=C1c2c(cccc2[N+](=O)[O-])C(=O)C1C(C)=O (stereo not given)
Second: Cc1cc(C)c2oc(-c3cccc(NC(=O)c4ccc([N+](=O)[O-])o4)c3C)nc2c1
The inhibition of the first is lower: -1.21% for the first, 10.4% for the second.

First: COc1cccc(-c2ccc3c(-c4ccc(F)cc4)cnc(N)c3c2)c1
Second: O=C(Nc1ccc(Cl)cc1)Nc1cccc(-c2cccc(-c3nc4cc(C(F)(F)F)ccc4[nH]3)c2)c1
The inhibition of the first is higher: 4.32% for the first, -0.83% for the second.

Compared with O=C(NCc1cccnc1)C(c1cc2ccccc2o1)N1CCN(C(c2ccccc2)c2ccccc2)CC1 (stereo not given), COc1ccc(C2C(C(=O)Nc3ccccc3)=C(C)Nc3c(C(=O)Nc4ccccc4)cnn32)cc1 (stereo not given) is lower in inhibition: 2.1% for the first, 0.21% for the second.

First: CCOCCCNc1sc(S(=O)(=O)c2ccccc2)nc1S(=O)(=O)c1ccc(C)cc1
Second: COc1ccc(NC(=O)C2c3ccccc3C(=O)N(C3CCCC3)C2c2cccs2)cc1OC (stereo not given)
The inhibition of the first is higher: 8.79% for the first, 5.65% for the second.

First: CCCNCc1ccc(-c2ccc(CN(Cc3ccc4c(c3)OCO4)C(=O)Cc3cccnc3)cc2)nc1
Second: Cc1ccc(-n2c(C)nc3c(Nc4ccc(-c5ccncc5)cc4)ncnc32)c(C)c1
The inhibition of the first is lower: 15.2% for the first, 95.1% for the second.

Compared with CCn1c(-c2nonc2N)nc2c(-c3cccc(NC(=O)Nc4ccc(C(F)(F)F)cc4)c3)ncc(OCCCN)c21, CC(C)(CNC(=O)[C@@H]1CCCN(CCOc2ccc(Cl)cc2)C1)c1nc(-c2ccc(Cl)c(O)c2)c(-c2ccncc2)[nH]1 is lower in inhibition: 2.48% for the first, 2.16% for the second.

First: COc1ccc(-c2ccc(NC(=O)c3ccc(Cl)cc3)cc2)cc1CN1CCCN(C)CC1
Second: COc1ccc(C(=O)N2CCc3cc4nccc(N5CCN6CCC[C@H]6C5)c4cc32)cc1
The inhibition of the first is higher: 4.81% for the first, 3.64% for the second.

Going from Nc1ccc(Oc2ccc(Cc3cnc(N)nc3N)cc2)cc1 to CCCc1cc(NC2CCN(C)CC2)nc(Nc2ccc(C)cc2)n1, the inhibition falls from 4.16% to 3.28%.
